# Laboratory results from paper PMC7862700, “An all-to-all approach to the identification of sequence-specific readers for epigenetic DNA modifications on cytosine”.
# How the values were obtained:
# Test in all cases: DAPPL (digital affinity profiling via proximity ligation, sequencing); 10 mM Tris-HCl pH 7.5, 50 mM NaCl, 1 mM DTT, 4% glycerol, room temperature, 30 min; GST-TFs on glutathione beads, 16-mer random dsDNA library, 0.1% formaldehyde crosslink after washing; high values mean tight binding
# FLI1 = molecular target: T1, FLI1 (Homo sapiens, UniProt Q01543 1-452); details: protein: recombinant; tags: N-terminal GST; dsDNA, one strand shown
# T1 sequence: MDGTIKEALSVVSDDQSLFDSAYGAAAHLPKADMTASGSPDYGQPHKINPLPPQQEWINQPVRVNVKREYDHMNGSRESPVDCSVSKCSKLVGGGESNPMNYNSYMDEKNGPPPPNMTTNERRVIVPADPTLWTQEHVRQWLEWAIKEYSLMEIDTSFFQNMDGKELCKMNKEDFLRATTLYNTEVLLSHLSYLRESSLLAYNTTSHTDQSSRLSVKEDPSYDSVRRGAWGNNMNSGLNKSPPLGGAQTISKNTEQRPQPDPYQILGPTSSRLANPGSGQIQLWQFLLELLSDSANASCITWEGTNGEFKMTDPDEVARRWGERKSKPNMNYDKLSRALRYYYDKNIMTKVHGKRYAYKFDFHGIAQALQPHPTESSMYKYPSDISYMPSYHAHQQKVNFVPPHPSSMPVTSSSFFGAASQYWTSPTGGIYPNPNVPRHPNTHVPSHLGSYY
# Outline: (§1)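 Human transcription factors fused to GST were expressed in yeast, captured on glutathione beads, given DNA barcodes and pooled with a GST-only negative control. Pools were incubated with 200 nmole of a 16-mer random double-stranded DNA library in Tris/NaCl/DTT/glycerol buffer at room temperature for 30 min. They were then washed, crosslinked with 0.1% formaldehyde, proximity-ligated (BsaI/T4 ligase, 1 h, 37 °C), PCR-amplified and sequenced on an Illumina NextSeq500. Binding signal is each 6-mer's read frequency for a factor divided by its frequency for the GST control.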
# ELK1 = molecular target: T2, ELK1 (Homo sapiens, UniProt P19419 1-428); details: protein: recombinant; tags: N-terminal GST; dsDNA, one strand shown
# T2 sequence: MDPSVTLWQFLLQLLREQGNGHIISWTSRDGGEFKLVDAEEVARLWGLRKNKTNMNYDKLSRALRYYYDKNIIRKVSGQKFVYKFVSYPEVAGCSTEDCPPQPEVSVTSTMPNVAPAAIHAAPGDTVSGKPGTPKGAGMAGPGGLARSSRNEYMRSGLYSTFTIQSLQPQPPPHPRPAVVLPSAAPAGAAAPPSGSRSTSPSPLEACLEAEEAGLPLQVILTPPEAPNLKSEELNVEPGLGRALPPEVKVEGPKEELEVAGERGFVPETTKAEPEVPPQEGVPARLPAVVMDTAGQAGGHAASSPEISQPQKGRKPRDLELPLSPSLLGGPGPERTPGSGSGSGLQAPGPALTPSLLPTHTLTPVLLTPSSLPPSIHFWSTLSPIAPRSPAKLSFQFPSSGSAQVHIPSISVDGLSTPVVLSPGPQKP
# Outline: as §1
# GABPA = molecular target: T3, GABPA (Homo sapiens, UniProt Q06546 1-454); details: protein: recombinant; tags: N-terminal GST; dsDNA, one strand shown
# T3 sequence: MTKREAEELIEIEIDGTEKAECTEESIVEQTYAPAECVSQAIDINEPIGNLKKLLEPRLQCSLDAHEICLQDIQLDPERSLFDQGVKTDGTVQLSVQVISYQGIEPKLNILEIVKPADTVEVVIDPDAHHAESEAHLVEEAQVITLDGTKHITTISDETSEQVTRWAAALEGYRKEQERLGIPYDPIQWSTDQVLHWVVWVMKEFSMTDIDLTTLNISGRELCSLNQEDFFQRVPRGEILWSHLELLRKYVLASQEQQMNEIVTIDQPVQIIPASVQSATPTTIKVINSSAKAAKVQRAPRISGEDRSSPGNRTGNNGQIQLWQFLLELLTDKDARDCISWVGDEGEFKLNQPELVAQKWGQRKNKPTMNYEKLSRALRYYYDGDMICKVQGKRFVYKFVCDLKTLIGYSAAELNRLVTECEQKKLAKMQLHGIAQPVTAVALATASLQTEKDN
# Outline: as §1
# ERG = molecular target: T4, ERG (Homo sapiens, UniProt P11308 1-479); details: protein: recombinant; tags: N-terminal GST; dsDNA, one strand shown
# T4 sequence: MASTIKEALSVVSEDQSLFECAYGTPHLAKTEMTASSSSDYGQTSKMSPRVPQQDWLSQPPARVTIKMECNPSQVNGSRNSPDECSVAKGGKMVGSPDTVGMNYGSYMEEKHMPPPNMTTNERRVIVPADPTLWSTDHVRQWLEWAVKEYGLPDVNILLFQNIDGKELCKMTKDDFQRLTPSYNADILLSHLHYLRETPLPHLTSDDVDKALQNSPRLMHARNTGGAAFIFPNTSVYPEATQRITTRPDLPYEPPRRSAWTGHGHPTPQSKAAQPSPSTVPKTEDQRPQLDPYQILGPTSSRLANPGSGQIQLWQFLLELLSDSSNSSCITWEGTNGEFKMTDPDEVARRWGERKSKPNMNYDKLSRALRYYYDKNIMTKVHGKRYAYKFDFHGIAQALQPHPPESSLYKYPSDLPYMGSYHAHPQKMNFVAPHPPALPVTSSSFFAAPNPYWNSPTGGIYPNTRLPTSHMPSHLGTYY
# Outline: as §1
# ELF1 = ELF1 (Homo sapiens, UniProt P32519 1-619); details: protein: recombinant; tags: N-terminal GST; dsDNA, one strand shown
# Outline: as §1
# EHF = molecular target: T5, EHF (Homo sapiens, UniProt Q9NZC4 1-300); details: protein: recombinant; tags: N-terminal GST; dsDNA, one strand shown
# T5 sequence: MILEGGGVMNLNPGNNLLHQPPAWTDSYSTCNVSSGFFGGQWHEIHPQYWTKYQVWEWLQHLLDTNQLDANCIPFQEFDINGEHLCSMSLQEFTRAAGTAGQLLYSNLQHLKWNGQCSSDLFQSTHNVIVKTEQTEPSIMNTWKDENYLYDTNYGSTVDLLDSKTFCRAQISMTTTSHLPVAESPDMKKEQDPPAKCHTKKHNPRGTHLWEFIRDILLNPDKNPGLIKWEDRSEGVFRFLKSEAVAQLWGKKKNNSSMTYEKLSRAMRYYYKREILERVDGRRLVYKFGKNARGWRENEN
# Outline: as §1
# SPI1 = SPI1 (Homo sapiens, UniProt P17947 1-270); details: protein: recombinant; tags: N-terminal GST; dsDNA, one strand shown
# Outline: as §1
# SPIB = SPIB (Homo sapiens, UniProt Q01892 1-262); details: protein: recombinant; tags: N-terminal GST; dsDNA, one strand shown
# Outline: as §1
# ELK3 = molecular target: T6, ELK3 (Homo sapiens, UniProt P41970 1-407); details: protein: recombinant; tags: N-terminal GST; dsDNA, one strand shown
# T6 sequence: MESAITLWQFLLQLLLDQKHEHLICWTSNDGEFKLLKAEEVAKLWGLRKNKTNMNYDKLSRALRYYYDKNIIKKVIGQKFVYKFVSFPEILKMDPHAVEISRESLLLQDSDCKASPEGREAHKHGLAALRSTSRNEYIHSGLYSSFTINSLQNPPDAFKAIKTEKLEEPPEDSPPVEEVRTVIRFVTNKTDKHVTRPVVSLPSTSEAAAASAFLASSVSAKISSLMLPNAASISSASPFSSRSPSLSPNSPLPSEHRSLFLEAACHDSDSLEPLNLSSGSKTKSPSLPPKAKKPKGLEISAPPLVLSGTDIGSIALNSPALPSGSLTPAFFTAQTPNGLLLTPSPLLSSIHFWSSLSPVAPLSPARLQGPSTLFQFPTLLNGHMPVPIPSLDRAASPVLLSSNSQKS
# Outline: as §1
# FEV = molecular target: T7, FEV (Homo sapiens, UniProt Q99581 1-238); details: protein: recombinant; tags: N-terminal GST; dsDNA, one strand shown
# T7 sequence: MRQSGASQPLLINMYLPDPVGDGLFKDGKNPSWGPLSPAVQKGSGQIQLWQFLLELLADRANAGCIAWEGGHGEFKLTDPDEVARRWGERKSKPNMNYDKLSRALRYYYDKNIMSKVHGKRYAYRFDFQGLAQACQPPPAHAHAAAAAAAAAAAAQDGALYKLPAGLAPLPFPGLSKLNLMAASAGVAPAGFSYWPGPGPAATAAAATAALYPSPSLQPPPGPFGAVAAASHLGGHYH
# Outline: as §1
# ETV5 = ETV5 (Homo sapiens, UniProt P41161 1-510); details: protein: recombinant; tags: N-terminal GST; dsDNA, one strand shown
# Outline: as §1
# HSF1 = HSF1 (Homo sapiens, UniProt Q00613 1-529); details: protein: recombinant; tags: N-terminal GST; chain copies: 3; dsDNA, one strand shown
# Outline: as §1
# SPIC = molecular target: T8, SPIC (Homo sapiens, UniProt Q8N5J4 1-248); details: protein: recombinant; tags: N-terminal GST; dsDNA, one strand shown
# T8 sequence: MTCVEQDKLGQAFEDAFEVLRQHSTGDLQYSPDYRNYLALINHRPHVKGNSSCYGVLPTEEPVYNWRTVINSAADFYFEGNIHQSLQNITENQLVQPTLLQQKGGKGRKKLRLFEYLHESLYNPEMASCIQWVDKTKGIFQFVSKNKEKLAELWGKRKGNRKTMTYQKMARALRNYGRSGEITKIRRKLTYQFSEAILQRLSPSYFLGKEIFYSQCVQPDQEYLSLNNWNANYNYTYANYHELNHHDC
# Outline: as §1
# ELF4 = ELF4 (Homo sapiens, UniProt Q99607 1-663); details: protein: recombinant; tags: N-terminal GST; dsDNA, one strand shown
# Outline: as §1
# ELK4 = molecular target: T9, ELK4 (Homo sapiens, UniProt P28324-2 1-405); details: protein: recombinant; tags: N-terminal GST; dsDNA, one strand shown
# T9 sequence: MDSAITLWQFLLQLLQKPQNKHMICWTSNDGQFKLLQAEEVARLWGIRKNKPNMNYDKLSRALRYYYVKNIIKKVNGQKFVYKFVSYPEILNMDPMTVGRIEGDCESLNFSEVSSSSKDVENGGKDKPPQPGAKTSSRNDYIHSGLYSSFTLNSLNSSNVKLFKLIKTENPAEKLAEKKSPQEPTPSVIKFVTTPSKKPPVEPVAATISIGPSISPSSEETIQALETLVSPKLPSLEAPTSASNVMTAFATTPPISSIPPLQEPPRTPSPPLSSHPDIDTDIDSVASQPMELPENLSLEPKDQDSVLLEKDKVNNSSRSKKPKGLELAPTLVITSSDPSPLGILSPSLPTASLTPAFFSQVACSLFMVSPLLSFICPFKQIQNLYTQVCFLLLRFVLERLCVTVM
# Outline: as §1
# ETV2 = molecular target: T10, ETV2 (Homo sapiens, UniProt O00321 1-342); details: protein: recombinant; tags: N-terminal GST; dsDNA, one strand shown
# T10 sequence: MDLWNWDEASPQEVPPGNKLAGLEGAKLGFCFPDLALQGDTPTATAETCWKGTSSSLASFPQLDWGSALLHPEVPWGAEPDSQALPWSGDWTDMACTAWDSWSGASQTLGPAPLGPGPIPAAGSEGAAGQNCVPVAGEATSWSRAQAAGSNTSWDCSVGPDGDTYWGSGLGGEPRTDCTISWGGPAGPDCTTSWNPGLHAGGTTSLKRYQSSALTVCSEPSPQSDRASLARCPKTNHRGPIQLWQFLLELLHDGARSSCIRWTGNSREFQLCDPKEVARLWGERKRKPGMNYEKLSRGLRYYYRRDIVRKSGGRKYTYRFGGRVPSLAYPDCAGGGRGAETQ
# Outline: as §1
# ELF3 = molecular target: T11, ELF3 (Homo sapiens, UniProt P78545 1-371); details: protein: recombinant; tags: N-terminal GST; dsDNA, one strand shown
# T11 sequence: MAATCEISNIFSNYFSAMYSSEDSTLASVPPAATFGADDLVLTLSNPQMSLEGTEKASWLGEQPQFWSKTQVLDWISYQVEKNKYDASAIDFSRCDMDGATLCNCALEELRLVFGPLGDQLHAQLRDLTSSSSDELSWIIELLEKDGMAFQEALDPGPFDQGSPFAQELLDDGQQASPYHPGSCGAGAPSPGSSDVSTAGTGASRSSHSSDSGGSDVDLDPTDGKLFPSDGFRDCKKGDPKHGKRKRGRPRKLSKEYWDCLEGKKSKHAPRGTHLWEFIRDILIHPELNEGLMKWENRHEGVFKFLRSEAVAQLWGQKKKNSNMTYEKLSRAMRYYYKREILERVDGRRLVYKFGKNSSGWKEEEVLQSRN
# Outline: as §1
# CRX = CRX (Homo sapiens, UniProt O43186 1-299); details: protein: recombinant; tags: N-terminal GST; dsDNA, one strand shown
# Outline: as §1
# ETV1 = ETV1 (Homo sapiens, UniProt P50549 1-477); details: protein: recombinant; tags: N-terminal GST; dsDNA, one strand shown
# Outline: as §1
# Sequence of ELF1 (P32519 whole entry): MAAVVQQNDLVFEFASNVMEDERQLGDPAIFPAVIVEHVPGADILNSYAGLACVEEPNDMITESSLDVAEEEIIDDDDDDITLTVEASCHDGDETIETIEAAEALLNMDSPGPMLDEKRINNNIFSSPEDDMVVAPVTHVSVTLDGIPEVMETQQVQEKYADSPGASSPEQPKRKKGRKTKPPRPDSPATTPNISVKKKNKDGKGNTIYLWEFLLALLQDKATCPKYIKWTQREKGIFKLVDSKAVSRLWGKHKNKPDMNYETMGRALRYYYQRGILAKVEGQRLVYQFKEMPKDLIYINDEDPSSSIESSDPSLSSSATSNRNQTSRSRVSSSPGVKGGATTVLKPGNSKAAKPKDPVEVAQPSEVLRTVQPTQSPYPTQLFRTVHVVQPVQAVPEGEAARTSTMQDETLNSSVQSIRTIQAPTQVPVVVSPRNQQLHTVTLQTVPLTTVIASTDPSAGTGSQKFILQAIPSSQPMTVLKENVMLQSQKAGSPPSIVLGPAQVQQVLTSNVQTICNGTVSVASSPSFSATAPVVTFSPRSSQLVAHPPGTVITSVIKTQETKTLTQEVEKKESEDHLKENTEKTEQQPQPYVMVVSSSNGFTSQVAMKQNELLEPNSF
# Sequence of ELF4 (Q99607 whole entry): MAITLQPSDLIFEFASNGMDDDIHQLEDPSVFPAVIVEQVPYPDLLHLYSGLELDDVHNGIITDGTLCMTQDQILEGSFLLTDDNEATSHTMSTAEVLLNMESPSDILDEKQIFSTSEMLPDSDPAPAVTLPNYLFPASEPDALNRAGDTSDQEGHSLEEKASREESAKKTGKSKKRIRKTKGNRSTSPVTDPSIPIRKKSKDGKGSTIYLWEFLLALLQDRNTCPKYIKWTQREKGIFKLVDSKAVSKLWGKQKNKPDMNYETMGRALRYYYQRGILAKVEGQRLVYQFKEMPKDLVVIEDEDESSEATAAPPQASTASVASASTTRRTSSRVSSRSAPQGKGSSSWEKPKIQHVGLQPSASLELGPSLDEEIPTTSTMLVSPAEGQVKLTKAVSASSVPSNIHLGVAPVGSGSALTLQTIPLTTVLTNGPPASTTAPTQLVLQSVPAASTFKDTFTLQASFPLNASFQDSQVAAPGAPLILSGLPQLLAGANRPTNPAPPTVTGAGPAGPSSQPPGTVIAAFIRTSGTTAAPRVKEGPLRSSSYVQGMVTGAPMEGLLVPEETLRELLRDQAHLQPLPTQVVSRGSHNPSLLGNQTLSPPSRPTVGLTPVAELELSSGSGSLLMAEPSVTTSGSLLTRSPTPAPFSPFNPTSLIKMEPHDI
# Sequence of ETV1 (P50549 whole entry): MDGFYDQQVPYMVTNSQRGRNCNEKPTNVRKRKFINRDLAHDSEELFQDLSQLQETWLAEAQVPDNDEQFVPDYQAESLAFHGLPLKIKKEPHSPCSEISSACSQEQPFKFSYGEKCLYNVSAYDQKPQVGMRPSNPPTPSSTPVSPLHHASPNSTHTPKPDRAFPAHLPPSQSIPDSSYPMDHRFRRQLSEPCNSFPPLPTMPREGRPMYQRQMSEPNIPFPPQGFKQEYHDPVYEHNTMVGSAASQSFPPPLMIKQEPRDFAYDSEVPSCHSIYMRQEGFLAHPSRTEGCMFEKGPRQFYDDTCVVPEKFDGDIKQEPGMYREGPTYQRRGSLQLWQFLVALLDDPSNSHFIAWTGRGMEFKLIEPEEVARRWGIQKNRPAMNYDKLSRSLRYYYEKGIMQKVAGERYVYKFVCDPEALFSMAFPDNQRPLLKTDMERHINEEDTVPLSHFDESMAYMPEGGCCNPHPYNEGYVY
# Sequence of SPIB (Q01892 whole entry): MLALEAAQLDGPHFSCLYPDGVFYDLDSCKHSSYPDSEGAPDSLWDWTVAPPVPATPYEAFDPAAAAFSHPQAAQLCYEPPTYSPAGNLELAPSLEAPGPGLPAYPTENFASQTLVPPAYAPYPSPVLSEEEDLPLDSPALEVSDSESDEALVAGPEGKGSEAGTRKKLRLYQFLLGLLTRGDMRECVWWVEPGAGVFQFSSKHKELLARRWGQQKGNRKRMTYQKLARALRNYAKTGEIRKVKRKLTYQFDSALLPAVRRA
# Sequence of ETV5 (P41161 whole entry): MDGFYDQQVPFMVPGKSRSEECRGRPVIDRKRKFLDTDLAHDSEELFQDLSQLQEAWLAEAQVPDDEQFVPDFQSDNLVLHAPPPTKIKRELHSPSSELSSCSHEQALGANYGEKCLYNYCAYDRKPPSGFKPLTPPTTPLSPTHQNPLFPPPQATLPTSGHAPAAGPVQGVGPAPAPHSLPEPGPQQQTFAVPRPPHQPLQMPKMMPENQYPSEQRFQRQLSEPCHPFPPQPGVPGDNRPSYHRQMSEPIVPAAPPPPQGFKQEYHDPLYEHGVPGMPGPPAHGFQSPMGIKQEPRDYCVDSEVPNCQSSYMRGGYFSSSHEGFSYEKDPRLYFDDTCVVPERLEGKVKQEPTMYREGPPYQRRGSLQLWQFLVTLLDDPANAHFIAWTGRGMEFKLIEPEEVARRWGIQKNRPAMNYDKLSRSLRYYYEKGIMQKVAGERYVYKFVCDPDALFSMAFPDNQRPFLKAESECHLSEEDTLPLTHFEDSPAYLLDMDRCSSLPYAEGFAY
# Sequence of CRX (O43186 whole entry): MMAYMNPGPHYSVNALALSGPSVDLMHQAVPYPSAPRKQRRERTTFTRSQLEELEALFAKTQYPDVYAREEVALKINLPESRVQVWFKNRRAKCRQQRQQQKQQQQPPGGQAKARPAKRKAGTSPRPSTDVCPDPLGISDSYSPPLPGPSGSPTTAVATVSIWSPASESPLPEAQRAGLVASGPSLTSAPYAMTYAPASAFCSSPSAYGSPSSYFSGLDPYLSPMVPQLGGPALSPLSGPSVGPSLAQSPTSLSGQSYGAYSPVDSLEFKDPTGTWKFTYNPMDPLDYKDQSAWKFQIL
# Sequence of HSF1 (Q00613 whole entry): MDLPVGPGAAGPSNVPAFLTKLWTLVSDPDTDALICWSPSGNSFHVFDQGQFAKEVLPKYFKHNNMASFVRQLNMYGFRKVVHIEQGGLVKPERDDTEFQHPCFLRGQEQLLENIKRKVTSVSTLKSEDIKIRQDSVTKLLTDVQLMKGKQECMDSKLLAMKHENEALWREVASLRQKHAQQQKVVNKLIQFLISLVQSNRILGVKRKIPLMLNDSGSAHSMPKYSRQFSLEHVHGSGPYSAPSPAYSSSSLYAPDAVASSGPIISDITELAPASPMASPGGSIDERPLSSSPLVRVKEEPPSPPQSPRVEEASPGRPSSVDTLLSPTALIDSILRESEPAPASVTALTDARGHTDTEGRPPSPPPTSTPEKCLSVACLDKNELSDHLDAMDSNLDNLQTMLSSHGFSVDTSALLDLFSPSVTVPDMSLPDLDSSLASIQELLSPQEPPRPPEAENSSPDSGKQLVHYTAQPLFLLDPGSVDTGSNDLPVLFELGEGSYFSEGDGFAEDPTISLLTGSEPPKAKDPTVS
sequence,measurement,setting,value
TCCCGG,binding signal,FLI1,"2.29 fold enrichment (6-mer frequency, TF over GST control)"
same,binding signal,ELK1,"2.07 fold enrichment (6-mer frequency, TF over GST control)"
same,binding signal,GABPA,"2.14 fold enrichment (6-mer frequency, TF over GST control)"
same,binding signal,ERG,"2.22 fold enrichment (6-mer frequency, TF over GST control)"
same,binding signal,ELF1,"2.12 fold enrichment (6-mer frequency, TF over GST control)"
same,binding signal,EHF,"2.19 fold enrichment (6-mer frequency, TF over GST control)"
same,binding signal,SPI1,"2.01 fold enrichment (6-mer frequency, TF over GST control)"
same,binding signal,SPIB,"2.43 fold enrichment (6-mer frequency, TF over GST control)"
same,binding signal,ELK3,"1.96 fold enrichment (6-mer frequency, TF over GST control)"
same,binding signal,FEV,"2.09 fold enrichment (6-mer frequency, TF over GST control)"
same,binding signal,ETV5,"2.27 fold enrichment (6-mer frequency, TF over GST control)"
same,binding signal,HSF1,"1.37 fold enrichment (6-mer frequency, TF over GST control)"
same,binding signal,SPIC,"2.35 fold enrichment (6-mer frequency, TF over GST control)"
same,binding signal,ELF4,"2 fold enrichment (6-mer frequency, TF over GST control)"
same,binding signal,ELK4,"1.91 fold enrichment (6-mer frequency, TF over GST control)"
same,binding signal,ETV2,"2 fold enrichment (6-mer frequency, TF over GST control)"
same,binding signal,ELF3,"2.17 fold enrichment (6-mer frequency, TF over GST control)"
same,binding signal,CRX,"1.41 fold enrichment (6-mer frequency, TF over GST control)"
same,binding signal,ETV1,"2.21 fold enrichment (6-mer frequency, TF over GST control)"
